From PubChem BioAssay
Rows were chosen to be rich in hits. Some 18% of all compounds tested hit in one or more screens of this group.
IL1B secr inh = inflammasome signaling inhibition, IL-1 beta readout | THP-1 LPS/ATP IL-1B secretion, AlphaLISA, 16 h; stronger effect = lower value | activity change, % at 57.5 µM | hit rate 4.7% among 360,000 | AID 743279; in the data active = activity change below about -50%; inconclusive = mostly about -30% to -49%
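Secreted IL-1B measured by AlphaLISA bead assay after 16 h compound exposure of THP-1 cells; compounds (final up to 57.5 uM) added 1 h before LPS (250 ng/mL) and ATP (1.25 mM) stimulation; lower signal means less secretion.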
Gal4-VP16 FLuc = Gal4-VP16 reporter inhibition counter-screen | Drosophila S2 Gal4-VP16 UAS-luciferase, luminescence, 20 h | Potency, µM (top dose mostly 53.6 µM), for the others: at the highest dose activity, negative = inhibition, actives largely listed as inhibitors | hit rate 3.5% among 310,000 | AID 2546;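 also: Gal4-VP16 expression switched on by copper sulfate through the metallothionein promoter; potency is read from the fitted curve at half-maximal effect; nearly all actives have a fitted effect of over 50% in size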
RORgamma inh = blocks mouse ROR gamma transcriptional activity; P51450; Drosophila S2 Gal4-RORgamma UAS-luciferase reporter, 20 h; Potency, µM (titrated, usually from 53.6 µM), for inactives: top-dose activity change, negative = inhibition, actives largely listed as inhibitors; hit rate 5.4% among 310,000; also: potency is read from the fitted curve at half-maximal effect; nearly all actives have a fitted effect of over 60% in size
Target sequence (P51450 whole entry, looked up, the tested form may be a part): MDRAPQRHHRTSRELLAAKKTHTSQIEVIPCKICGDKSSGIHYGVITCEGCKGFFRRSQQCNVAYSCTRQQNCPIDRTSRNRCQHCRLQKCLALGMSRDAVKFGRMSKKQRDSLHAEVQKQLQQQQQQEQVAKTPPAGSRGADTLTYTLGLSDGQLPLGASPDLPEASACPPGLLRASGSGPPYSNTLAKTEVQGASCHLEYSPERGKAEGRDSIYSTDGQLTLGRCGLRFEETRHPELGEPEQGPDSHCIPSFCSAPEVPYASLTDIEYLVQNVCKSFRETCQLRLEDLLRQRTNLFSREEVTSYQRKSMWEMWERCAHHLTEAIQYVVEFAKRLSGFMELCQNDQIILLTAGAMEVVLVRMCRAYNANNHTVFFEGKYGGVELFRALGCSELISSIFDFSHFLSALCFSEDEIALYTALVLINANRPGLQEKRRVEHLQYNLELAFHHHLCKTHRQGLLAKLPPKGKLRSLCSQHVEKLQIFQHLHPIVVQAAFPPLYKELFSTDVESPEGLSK
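In this cell-based reporter format, copper sulfate (700 uM final) drives Gal4–ROR gamma fusion expression from a metallothionein promoter in Drosophila Schneider cells; compounds preincubated 1 hr, reporter read after 20 hr at ambient temperature.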
LDHA block = blocks human lactate dehydrogenase A | hit rate 0.15% among 480,000 | P00338 | purified LDHA, NADH/diaphorase-resazurin fluorescence; stronger effect = lower value | activity change, % (values are at about 110 or 230 µM) | AID 1347041; in the data active = activity change below about -30%; inconclusive = mostly about -25% to -30%;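 also: plate controls were DMSO wells for no effect and wells without enzyme for full effect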
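Human LDH5 (2 nM) was incubated with 0.06 mM NADH and 0.2 mM pyruvate for 5 min at room temperature in Tris pH 7.4. Remaining NADH was coupled through diaphorase/resazurin, and resorufin fluorescence was read at 0 and 20 min.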
TDP1 cell noCPT = qHTS for Inhibitors of human tyrosyl-DNA phosphodiesterase 1 (TDP1): qHTS in cells in absence of CPT; hit rate 15% among 420,000; DT40 Tdp1-/- hTDP1 cells, no CPT, ATP luminescence, 48 h; Potency, µM (highest dose often 46.2 µM), inactives show top-dose activity change, negative = growth inhibition, hits mostly inhibitors; also: potency is read from the fitted curve at half-maximal effect; nearly all actives have a fitted effect of over 55% in size
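Luminescent ATP content (CellTiter-Glo) served as the growth readout. Knockout chicken DT40 cells expressing human TDP1 were exposed to compounds without camptothecin for a minimum 48 hr at 37 °C.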
DT40 TDP1 CPT = DT40-hTDP1 cell growth loss with CPT; chicken DT40 Tdp1-/-;hTDP1 cells + 20 nM CPT, ATP luminescence, 48 h; Potency, µM (highest dose often 46.2 µM), inactives show top-dose activity change, negative = growth inhibition, hits mostly inhibitors; hit rate 12% among 420,000; AID 686979; also: potency is read from the fitted curve at half-maximal effect; nearly all actives have a fitted effect of over 55% in size
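Chicken DT40 Tdp1-/- cells stably complemented with human TDP1 were seeded at 400 cells/well in medium containing 20 nM camptothecin, exposed to pin-transferred compounds, and grown at 37 °C for at least 48 hr. Viability was read as ATP luminescence.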
* hit, by the source's call; ? = inconclusive; / = no result given; [ ] = dose if it differs, or a comment. Unless noted, calls follow the shape of the dose curve; as a rule, active = well fitted curve in the direction sought with a large enough effect; inconclusive = small, poorly fitted or top-dose-only effect, or another doubt; inactive = no such curve, though single readings can be large; an effect the other way counts as inactive or inconclusive. Unless noted, % is scaled to controls: 0 for no effect and ±100 for the full control effect.

SMILES | IL1B secr inh | Gal4-VP16 FLuc | RORgamma inh | LDHA block | TDP1 cell noCPT | DT40 TDP1 CPT
COc1ccc(C(=O)c2sc(Nc3cccc(OC)c3)c(C(=O)Nc3cccc(C)c3C)c2N)cc1 | 68 | 4% | 22% | 0 | 10µM* | 18µM*
CCCC(=O)N(CC)Cc1cc(=O)[nH]c2ccccc12 | / | / | / | -1 | / | /
O=C(Nc1ccc(OC(F)F)cc1)c1nc(SCc2ccccc2F)ncc1Cl | / | / | / | -2 | 13µM* | ?
CCc1cc(C(=O)OC)c(NC(=O)CN2CCN(C(=O)c3ccco3)CC2)s1 | 0 | -54% | 7% | -6 | ? | ?
COc1ccc(OC)c(C2C=C(C(=O)O)Nc3c(C(=O)Nc4ccccc4OC)cnn32)c1 (stereo unspecified) | / | / | / | -1 | / | /
COc1ccc(OC)c(Nc2nc(-c3cccc([N+](=O)[O-])c3)nc3ccccc23)c1 | 50 | -2% | 12% | 0 | -1% | 0%
CC(C)(C)OC(=O)NCc1ccc(NC(=O)c2nc[nH]c2C(=O)NCCNC(=O)c2[nH]cnc2C(=O)Nc2ccc(CNC(=O)OC(C)(C)C)cc2)cc1 | 60 | / | / | -11 | 18µM* | 15µM*
COc1ccc(-n2cccc2/C=C/[N+](=O)[O-])cc1 | -103* | ? | 10µM* | 13 | 3.3µM* | 2.3µM*
CC(=C/c1ccc(C(C)C)cc1)/C=N/NC(=O)Cn1nc(C)cc1C | -14 | ? | 28% | -1 | 29µM* | ?
Cc1c(Cl)cccc1NC(=O)CSc1nnc(C)n1-c1ccccc1 | -1 | 13% | 25% | -6 | ? | ?
COc1ccc(S(=O)(=O)N2CCc3ccccc32)cc1C(=O)Nc1ccc(C(N)=O)cc1 | 0 | / | / | 0 | ? | 23µM*
CCc1cc2c(CN3CCN(c4ccccc4O)CC3)cc(=O)oc2cc1O | / | / | / | 7 | / | /
Cc1cc(CC(C)C)n(-c2nc3ccccc3c(=O)n2OCC(=O)N(C)C)n1 | -14 | 6.3µM* | 2.2µM* | -7 | -19% | -14%
CC(C)OCCCNc1nc(-c2ccccc2)nc2ccccc12 | 0 | / | / | -1 | 15µM* | ?
O=C(CC1CCCC1)NCc1cccnc1 | / | / | / | 7 | / | /
Cc1[nH]nc2nc(SCC(=O)NCC3CCCO3)n(-c3ccc(Br)cc3)c(=N)c12 (stereo unspecified) | -24 | -1% | -18% | 2 | ? | 15µM*
Cc1ccccc1OCc1nc(C#N)c(NCCN2CCOCC2)o1 | / | / | / | 1 | / | /
CCn1nc(C)c(/C=N/NC(=O)c2ccc3c(c2)c(C)c(C)n3Cc2ccccc2)c1C | -3 | 9% | 4% | -2 | 10µM* | 10µM*
Cc1ccccc1Cn1c2ccccc2c2cnn(CC(=O)NCCCN3CCOCC3)c(=O)c21 | -72* | -7% | 6% | 0 | -22% | ?
COc1ccc2nc(C)cc(SCC(=O)Nc3c(C)cc(C)cc3C)c2c1 | -12 | 3% | -18% | -3 | -6% | ?
COc1ccc(CN2CCCN(S(=O)(=O)c3ccc(Br)cc3)CC2)cc1 | -71* | -7% | 7% | 1 | 18µM* | ?
Cc1ccc(C(=O)Nc2nc(-c3ccccn3)cs2)o1 | 165 | ? | 13µM* | 2 | 3.7µM* | 5.8µM*
Cc1cc(-c2ccnc(-n3ncc(C(=O)NCC4CCCO4)c3C3CC3)n2)c(C)s1 (stereo unspecified) | / | / | / | / | ? | -2%[9.04 µM]
CN(c1ccc(OCC(=O)OCC(=O)Nc2ccc(F)cc2)cc1)S(=O)(=O)c1ccc(Cl)cc1 | 26 | 0% | 18% | -2 | -18% | 0%
COc1cccc(OC/C(=N\O)c2ccc(OCC(N)=O)cc2O)c1 | / | / | / | -18 | / | /
SMILES | IL1B secr inh | Gal4-VP16 FLuc | RORgamma inh | LDHA block | TDP1 cell noCPT | DT40 TDP1 CPT
COc1ccc(OCC(O)CN2CCCCCC2)cc1 (stereo unspecified) | 0 | 2% | -29% | -8 | -6% | -14%
CCc1ccc2nc(NC(=O)C3CCN(c4ncnc5sc(C)c(C)c45)CC3)sc2c1 | 31 | / | / | 0 | ? | ?
COc1ccc(C(=O)/C=C/C(=O)N(CC(=O)NCCC(C)C)Cc2cccs2)c(O)c1 | -88* | ? | ? | -1 | ? | 1.8µM*
COc1ccc(Cc2noc(CN3CCC(c4ccncc4)CC3)n2)cc1OC | 43 | ? | ? | -9 | 23µM* | 21µM*
Nc1nc(Nc2cccc(F)c2)nc2ccccc12 | -111* | -3% | 22% | -5 | 18µM* | 18µM*
Cc1ccccc1OCc1nn2c(CN3CCOCC3)nnc2s1 | / | / | / | -1 | / | /
OCCC1CN(CC(c2ccccc2)c2ccccc2)CCN1C1CCCC1 (stereo unspecified) | -14 | -6% | -29% | -3 | 18µM* | ?
O=C(Nc1ccccc1Cl)c1cc(C2CCCCN2C(=O)CCc2ccccc2)on1 (stereo unspecified) | -17 | / | / | -5 | ? | ?
CSc1ccc(CNC(=O)C2(C)CCCN2CC(C)C)cc1 (stereo unspecified) | 10 | / | / | 2 | 16µM* | 18µM*
O=C(/C=C/c1ccc(F)cc1)c1cc(Br)ccc1O | -57* | 28% | 59% | 3 | -22% | -4%
CCc1ccc2nc(-c3cccnc3)cc(C(=O)O)c2c1 | / | / | / | 0 | / | /
Cc1ccc2c(c1)N(C)/C(=C/c1cccc[n+]1CCO)S2 | ? | -17% | 23% | -7 | 1.2µM* | 1.6µM*
CN(Cc1ccc(C(C)(C)C)cc1)C(=O)C1CCN(C(=O)c2ccc(C(F)(F)F)cc2)CC1 | / | / | / | 11 | / | /
CCCn1c2ccccc2c2cnn(CC(=O)NCCCN3CCCCC3)c(=O)c21 | -6 | -4% | -25% | -1 | -6% | -2%
O=C1[C@H](Cc2ccccc2)NCC=CC[C@H](c2ccc(Cl)cc2)N1Cc1ccc(Cl)cc1 | -66* | / | / | 0 | 16µM* | 23µM*
C/C(=N\NC(=O)c1cc(C)nc2ccccc12)c1ccco1 | 18 | 4% | -26% | -2 | 1% | 12%
Cc1ccc2nc(CSc3nc(C)nc4ccccc34)cn2c1 | / | / | / | 2 | / | /
O=C(CCCOc1ccc(Cl)cc1Cl)N/N=C/c1ccccc1O | 0 | -83% | 8.9µM* | -8 | 5.2µM* | 5.2µM*
CN(Cc1ccccc1)C(=O)c1ccccc1C(=O)OCC(=O)N(Cc1ccccc1)C(C)(C)C | -50* | / | / | 0 | 15µM* | 23µM*
O=C(/C=C/c1ccco1)N1CCCC(C(F)(F)F)C1 (stereo unspecified) | / | / | / | 2 | / | /
